Usually inhibition stands for the change of the read-out against control, counted positive when it falls.

This assay in a line: inhibitors of HIV fusion peptide binding, primary screen, biochemical, uHTS, fluorescence dequenching (AID 1986). Conditions: cell-free peptide binding, 30 min, stronger effect = higher value.
The mark [1] stands for this setting: measured here: repeat confirmation average inhibition, at 18.6 µM.

The campaign covered roughly 290,000 compounds. About 890 (0.31%) were called active. Cut-off read from the data, not from the text of the source: active = inhibition mostly above about 52% (no sharp cut-off); inactive = mostly below about 76%. Only a selection was taken, and actives are over-represented in it overall.

For `CSCC(C)N1CCC(Oc2cccc(C(=O)NCc3ccccn3)c2)CC1` (stereo not drawn), the inhibition (at 20 µM) was 17% (inactive). In the case of `COc1cc(CO)cc(Br)c1OCC(=O)O`, under “at 20 µM”, the inhibition is 0% (inactive). As for `O=C1C(=Cc2ccco2)C(=O)c2ccccc21`, where the note is “at 20 µM”, the inhibition is 33.3% (inactive). Regarding `Cc1ccc(S(=O)(=O)N(CC(=O)Nc2ccccc2C(=O)O)c2ccccc2C)cc1`, the inhibition (at 20 µM) was 9.7% (inactive). For the compound `COc1ccccc1NC(=O)/C(C#N)=C/C=C/c1ccco1`, the inhibition (at 20 µM) is 24.1% (inactive). For `O=Cc1ccc(-c2cccc(C(=O)O)c2)o1`, for the setting “at 20 µM”, the inhibition was 2.4% (inactive).

With `O=C(NC1CCCC1)C(c1ccncc1)N(C(=O)c1csnn1)c1ccc(F)cc1` (stereo not drawn), where the note is “at 20 µM”, the inhibition is 0.5% (inactive).

In the case of `CC(CNC(=O)CCS(=O)(=O)c1cc2c(cc1Cl)NC(=O)CO2)c1ccccc1` (stereo not drawn), under “at 20 µM”, the inhibition was -0.3% (inactive). For `O=C(O)c1ccccc1-c1ccc(/C=c2\sc3nc4cc(Br)cnc4n3c2=O)o1`, the inhibition is, setting by setting: (at 20 µM) 56.9% (inactive); under setting [1], 28.9%. With `C[n+]1ccc(/C=C/c2c[nH]c3ccc(F)cc23)cc1`, the inhibition (at 20 µM) is 77.8% (active) and the inhibition under setting [1] came to 85.8%. Regarding `COc1ccc(CNC(=O)/C=C/c2ccc(S(=O)(=O)NCc3ccco3)cc2)cc1OC`, where the note is “at 20 µM”, the inhibition is 0.9% (inactive). On the same count and under the same terms, next, `CCOc1ccc(C(=O)Nc2ncccc2Cl)cc1`: 1.2% (inactive); `Cc1cccc(Nc2nc(C)cc(C)n2)c1`: 1.1% (inactive); `O=C1Nc2ccccc2Oc2cc([N+](=O)[O-])ccc21`: 13% (inactive). As for `COc1ccc(C(=O)C23CC4CC(C2)CC(C(=O)c2ccc(OC)cc2)(C4)C3)cc1`, the inhibition (at 20 µM) is -1.1% (inactive). Same read-out and setting: the result for `Cc1ccc(S(=O)(=O)Cc2cn3cccnc3n2)cc1` reads -2.2% (inactive). For `CCCCN(C)CCNC(=O)c1ccc(Cn2c(=S)[nH]c3ccc(Br)cc3c2=O)cc1`, the inhibition (at 20 µM) was -3.1% (inactive). On the same count and under the same terms, the result for `CC1CCN(C(=O)CSc2nc3ccccc3c(=O)[nH]2)CC1` reads -0.9% (inactive); that for `CC(=O)c1sc(Nc2cccc(C)c2)nc1C`, 0.2% (inactive). For the compound `O=C(/C=C\c1ccco1)c1ccc(NC(=O)c2ccco2)cc1`, the inhibition was 58.2% (inactive) (at 20 µM) and 3% under setting [1].

`COc1cc(/C=C(/C#N)c2nc(-c3cc4ccccc4oc3=O)cs2)cc([N+](=O)[O-])c1O`: the inhibition (at 20 µM) was 66.8% (active).

Regarding `CCN(CC)c1ccc(/C=N/n2c(C)nc3ccccc3c2=O)cc1`, where the note is “at 20 µM”, the inhibition was -0.4% (inactive). `CN(C)c1ccc(/C=C2\CCC/C(=C\c3ccccc3)C2=O)cc1`: the inhibition reads like this: (at 20 µM) 80.8% (active); under setting [1], 70.4%. As for `Cc1ccc(NC(=O)c2ccccc2NS(=O)(=O)c2ccc(Cl)s2)cc1`, the inhibition is 56.3% (inactive) (at 20 µM) and 29% under setting [1]. With `COCCCn1c(=O)/c(=C\c2cccc(OC)c2OC)s/c1=C(/C#N)C(=O)Nc1ccc(C(=O)O)cc1`, the inhibition is 54.1% (inactive) (at 20 µM) and 33.7% under setting [1]. Consider `C/C(O)=C/c1nc2ccccc2[nH]c1=O`, for which the inhibition (at 20 µM) is 0.1% (inactive).

As to `COc1ccccc1NC(=O)C(C)OC(=O)C1CC(=O)N(c2ccc3c(c2)OCCO3)C1` (stereo not drawn), under “at 20 µM”, the inhibition is 1.1% (inactive). On the same count and under the same terms, next, `Cc1cc2c(ncn2Cc2ccccc2)c(NS(C)(=O)=O)c1C`: -1% (inactive); `Cc1cc(/C=C2/C(=O)N(C)C(=S)N2C)ccc1N1CCCC1`: 54.2% (active). As for `Nc1nnc(CC(=O)N/N=C/c2cc([N+](=O)[O-])cc(Br)c2O)s1`, the inhibition (at 20 µM) is 61.2% (active). Regarding `CCCCOC(=O)Cn1c2ccc(OC)cc2c2nc3ccccc3nc21`, the inhibition is 53.3% (active) (at 20 µM) and 57.8% under setting [1]. Take `CCOC(=O)C1=C(C)C2C3C(=O)N(c4cc(C)ccc4C)C(=O)C3C1(C)C1C(=O)N(c3cc(C)ccc3C)C(=O)C21` (stereo not drawn): for the setting “at 20 µM”, the inhibition is -0.1% (inactive). Regarding `Cc1ccc(/C=C2\Oc3c(ccc(O)c3CN3CCN(CCO)CC3)C2=O)cc1`, the inhibition (at 20 µM) was 35.2% (inactive). Consider `O=C(O)CCN1C(=O)/C(=C\c2ccc(-c3nc4ccccc4s3)o2)SC1=S`, for which, where the note is “at 20 µM”, the inhibition was 73.9% (active). `CCOC(=O)C(=CNc1ccc(C(F)(F)F)cc1Cl)C(=O)OCC`: under “at 20 µM”, the inhibition was 0.9% (inactive). Turning to `COc1ccc(-n2ncc(C(=O)NC3CC3)c2C2CCN(C(=O)OC(C)(C)C)CC2)cc1`, the inhibition (at 20 µM) was 1.2% (inactive). The same measure, in the same setting: next, `COC(=O)c1ccc(C(=O)OC)c(=O)[nH]1`: -0.4% (inactive).

In the case of `COCC1CCN(C(=O)c2cc(COc3ccc(C)c(C)c3)on2)C1` (stereo not drawn), the inhibition (at 20 µM) is 0.9% (inactive). Turning to `Cc1cccc2c1N(C(=O)c1ccco1)C(C)(C)c1ssc(=S)c1-2`, for the setting “at 20 µM”, the inhibition is -4.4% (inactive). Regarding `O=C(O)c1ccc(-n2c(/C=C/c3cccc([N+](=O)[O-])c3)nc3ccccc3c2=O)cc1`, the inhibition (at 20 µM) was 1.4% (inactive). Turning to `CCOC(=O)Cn1c(=N)n(CCOc2ccc(F)cc2)c2ccccc21`, the inhibition (at 20 µM) was 0% (inactive). Still for that read-out and setting: next, `COC/C=C/C1=CC2=CC(=O)C(C)(OC(=O)CCC(=O)OC)C(=O)C2=CO1` (stereo not drawn): 45% (inactive); `Cc1ccc2[nH]cc(/C=C/c3cc[n+](C)cc3)c2c1`: 160% (inactive); `c1ccc2sc(NC3=NCN(CC4CCCO4)CN3)nc2c1` (stereo not drawn): 1.1% (inactive). In the case of `C=CCn1cc(/C=C/c2cc[n+](C)cc2)c2ccccc21`, for the setting “at 20 µM”, the inhibition was 185% (inactive). Turning to `COc1ccc(OC)c(CNC(=O)CCC(=O)N2Cc3cccc(OC)c3Oc3ncccc32)c1`, the inhibition (at 20 µM) is 1.2% (inactive). With `Cc1ccc(-n2cccc2/C=C2/C(=N)N3C(=NC2=O)SN=C3S(C)(=O)=O)cc1`, where the note is “at 20 µM”, the inhibition is 77.1% (active).

`COc1ccc2nc3cc(Cl)ccc3c(Nc3cc(C(C)C)c(O)cc3C)c2c1`: the inhibition (at 20 µM) was -5.4% (inactive). On to `Cc1cc(CSc2ccccc2)ccc1NC(=O)c1ccc(Cl)c([N+](=O)[O-])c1`, for which the inhibition (at 20 µM) was 1.8% (inactive). Turning to `Cn1c(CC(=O)Nc2ccc(Cl)cc2)nnc1SCC(=O)N1CCOCC1`, the inhibition (at 20 µM) was -1% (inactive). Take `COCCCN(C(=O)c1ccco1)c1nc(-c2ccc(OC)cc2)cs1`: the inhibition (at 20 µM) was 2.9% (inactive). On to `COc1ccccc1NS(=O)(=O)c1ccc(N/N=C/c2c(C)nn(-c3ccccc3)c2N2CCCC2)c([N+](=O)[O-])c1`, for which the inhibition (at 20 µM) was -5.2% (inactive).

With `O=C(Nc1nc(-c2ccccc2)cs1)c1ccccc1NS(=O)(=O)c1ccc(F)cc1`, the inhibition (at 20 µM) is 71.5% (active). Still for that read-out and setting: next, `CCCC1(c2ccccc2)NC(=O)N(CC(=O)Nc2cc(OC)cc(OC)c2)C1=O` (stereo not drawn): 0.8% (inactive); `COc1ccc(-c2csc(NC(=O)c3ccccc3F)n2)cc1`: 0.1% (inactive). Consider `Cc1ccc(Sc2ccc(/C=C3/C(=O)NN(c4ccccc4)C3=O)o2)cc1`, for which, under “at 20 µM”, the inhibition is 9.4% (inactive). On to `NCCCNc1ccc([N+](=O)[O-])cc1C(F)(F)F`, for which the inhibition (at 20 µM) was 0.6% (inactive).

Regarding `CCNc1nc(-c2cc(C)n(Cc3ccco3)c2C)cs1`, the inhibition was 59.6% (inactive) (at 20 µM) and 0.3% under setting [1]. As to `Cc1ccc(Oc2cc([N+](=O)[O-])cc3c2C(=O)Nc2ccccc2O3)cc1`, the inhibition (at 20 µM) was 40.9% (inactive).

As for `O=C(NC1CC1)C1CCN(C2CCN(C(=O)Cc3ccc4c(c3)OCO4)CC2)CC1`, the inhibition (at 20 µM) is 0.5% (inactive).

Values taken from PubChem BioAssay AID1986 (Sanford-Burnham Center for Chemical Genomics, 2009).
